The record followed here is the supplement of paper PMC6555819.

What all share (test): PBM binding z-score (relative to random genomic background probes); higher = stronger binding; sequences stand for … in GC…GCGATTGACAGCGTAGAATGAAGG
For experiment [1], the system named is RARb homodimer (NR concentration 270 nM). In a few lines: (§1)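 Regression normalization was applied to scanned fluorescence from custom Agilent 4×180K protein-binding microarrays. Before scanning, arrays were incubated 1 h with ligand-free nuclear receptor dimers, and binding was detected with antibodies against each partner (one per run). Binding z-scores use the random background probes as reference.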

In experiment [2] the test system is RARg:RXRa (NR concentration 270 nM, RXRa partner concentration 90 nM). In outline:
as §1

The test system of experiment [3] is RARg homodimer (NR concentration 270 nM). In a few lines: as §1
Experiment [4] concerns RXRa DBDmut IVT, anti-RXR (DBD mutation: RXRa K156A/R161A, NR concentration 90 nM). In outline:
as §1

Experiment [5] deals with RXRa homodimer (NR concentration 180 nM). In outline:
as §1

Experiment [6] has as its system THRa:RXRa (NR concentration 90 nM, RXRa partner concentration 90 nM). In a few lines: as §1
Experiment [7] relates to THRa homodimer (NR concentration 90 nM). In a few lines: as §1
The subject of experiment [8] is VDR:RXRa (NR concentration 270 nM, RXRa partner concentration 90 nM). In a few lines:
as §1

Experiment [9] has as its system VDR homodimer (NR concentration 270 nM). In outline: as §1

As for GCTGCTAGGTTAGGTTGGTCAGCTAACGGGTACG, the PBM binding z-score in [1] was 0.8; in experiment [2], 0.0162; in experiment [3] it was 0.355; in experiment [4] it was 0.0127; in [5], -0.131; in [6], 0.0584. The PBM binding z-score in experiment [7] was -0.34; in experiment [8], -0.323; in [9], 0.253.

Take TCATATAGGGAATACAGGTGAAAGTCGGCATCTA: the PBM binding z-score in experiment [1] is 0.795; in experiment [2], 0.472; in [3] it was 0.506; in experiment [4], 1.68; in experiment [5] it was 1.24; in [6], 0.864. In addition, the PBM binding z-score in experiment [7] was 0.624; in experiment [8], 1.11; in experiment [9] it was 0.435.

CCTCGGAGGACAACAGTAGGTCAGAGCTGCCAGA: the PBM binding z-score is 2.54 in [1]; 1.94 in [2]; 2.24 in experiment [3]; 0.271 in experiment [4]; 0.593 in experiment [5]; 1.67 in [6]. Moreover, the PBM binding z-score in experiment [7] is 0.256; in experiment [8], 0.152; in [9], -0.109.

As for CCTACTGGGCCAAAGGTCATTCATTCCAATGCTC, the PBM binding z-score in experiment [1] turned out to be 4.47; in experiment [2] it was 5.99; in experiment [3], 4.7; in [4] it was 1.65; in experiment [5], 6.93; in experiment [6], 3.3. The PBM binding z-score in [7] is 1.06; in experiment [8], 4.67; in experiment [9] it was 3.3.

As for GCGAGCAGGCCATTTGGGTCACTCAATGACGGGC, the PBM binding z-score in [1] worked out at 1.96; in experiment [2], 1.09; in experiment [3], 1.37; in experiment [4], 0.115; in [5], 0.824; in [6], 1.85. In addition, the PBM binding z-score in [7] was found to be 0.687; in experiment [8], 0.881; in experiment [9], 0.921.

For CCAGACAGGTGAGAAGGTAACTCACCCTCGATTA, the PBM binding z-score was 0.972 in experiment [1]; 0.89 in experiment [2]; 0.67 in [3]; 0.134 in experiment [4]; 0.806 in [5]; 0.55 in experiment [6]. Also, the values for the PBM binding z-score in experiment [7], in experiment [8] and in experiment [9] were 0.193, 0.0837 and -0.0144, respectively.

In the case of TCATATCGGTAAAAGGTGAAAGTCGGTGTGGTAA, the PBM binding z-score in experiment [1] was determined as 2.12; in [2], 1.68; in [3], 0.807; in experiment [4], 1.6; in [5], 2.29; in experiment [6], 1.4. For the same sequence, the PBM binding z-score in [7] was 0.504; in [8], 1.54; in experiment [9], 0.635.

For GCTCGGATGACAAGGTCAGAGCTTTGTCCGTAGA, the PBM binding z-score in experiment [1] was determined as 2.57; in experiment [2] it was 2.42; in [3] it was 2.02; in experiment [4], 0.22; in [5], 2.15; in experiment [6], 2.5. Moreover, the figures for the PBM binding z-score in experiment [7], in [8] and in experiment [9] were 1.09, 0.722 and 0.292, respectively.

For the sequence CAAACTAGGTCACAGAGGCCAAAGTCCGTGCGTA, the PBM binding z-score was 3.73 in [1]; 4.88 in experiment [2]; 5.37 in [3]; 2.45 in experiment [4]; 3.63 in experiment [5]; 3.66 in [6]. The PBM binding z-score in experiment [7] turned out to be 1.54; in [8] it was 6.5; in [9], 2.62.

TCTGCTAGGTCAACGATGGTAAGCTAATCTGCTA: the PBM binding z-score was 2.66 in [1]; 3.8 in experiment [2]; 4.83 in [3]; 0.819 in experiment [4]; 2.4 in experiment [5]; 2.62 in experiment [6]. Besides, the PBM binding z-score was 0.291 in experiment [7], 1.82 in experiment [8] and -0.612 in experiment [9].

Regarding TCTATTAGTTGAAGGCCAACCGACGAGTCCGTTT, the PBM binding z-score was 0.914 in [1]; 0.229 in [2]; 0.415 in experiment [3]; 1.59 in experiment [4]; 0.648 in experiment [5]; 0.129 in experiment [6]. Besides, the figures for the PBM binding z-score in experiment [7], in [8] and in experiment [9] were 0.372, 1.02 and 1.35, respectively.

As for TCTATTAGTTGAACGGCAACCGACGAGTCCGTTT, the PBM binding z-score in [1] is -0.12; in experiment [2], 0.0941; in experiment [3], -0.2; in experiment [4], 1.53; in experiment [5] it was 0.254; in experiment [6], -0.127. The figures for the PBM binding z-score in experiment [7], in [8] and in [9] were 0.107, 0.759 and 0.971, respectively.

As for TCATATAGGTAAATGCTAGGTGAAAGTGCGATCT, the PBM binding z-score in experiment [1] turned out to be 0.752; in experiment [2], 0.609; in [3], 0.488; in experiment [4] it was 1.55; in experiment [5], 1; in experiment [6], 1.64. Further, the results for the PBM binding z-score in experiment [7], in experiment [8] and in experiment [9] were 0.475, 0.984 and 0.485, respectively.

AGAATGAGGTTATAAAGATCAGGGAATTGCGGTC: the PBM binding z-score worked out at 0.868 in [1]; 1.15 in [2]; 0.986 in experiment [3]; 1.35 in [4]; 1.92 in [5]; 2.14 in [6]. Moreover, the values for the PBM binding z-score in [7], in [8] and in [9] were 0.473, 1.27 and 1.01, respectively.

Consider CCTGCTAGGTCAAGGTCAGCTAATCTACAGTATG, for which the PBM binding z-score in experiment [1] worked out at 5.07; in [2] it was 5.45; in [3], 7.01; in experiment [4] it was 2.36; in [5], 4.54; in [6], 3.97. For the same sequence, the PBM binding z-score in [7] came out at 2.88; in experiment [8], 3.4; in experiment [9], 1.23.

Take CCTACTGGGCCACGAAAGCTCATTGATTCAGTGA: the PBM binding z-score in experiment [1] is -0.538; in [2], -0.286; in [3] it was 0.00415; in experiment [4] it was -0.605; in experiment [5], -0.6; in experiment [6] it was -0.523. Also, the PBM binding z-score is -0.958 in experiment [7], -0.828 in experiment [8] and -0.935 in experiment [9].
